# IL-1B inflam inh = inflammasome signaling inhibition, IL-1 beta readout; THP-1 LPS/ATP IL-1B secretion, AlphaLISA, 16 h; stronger effect = lower value; activity change, % at 57.5 µM; 4.7% of 360,000 active; in the data active = activity change below about -50%; inconclusive = mostly about -30% to -49%; note: % is set by controls: 0 for no effect and ±100 for the full control effect
#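 THP-1 cells pretreated 1 hr with compounds (up to 57.5 uM final), then stimulated with LPS (250 ng/mL final) plus ATP (1.25 mM final); secreted IL-1B measured by AlphaLISA after 16 hr, decreased signal indicating inhibition.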
# TDP1 cell CPT = growth inhibition of DT40 Tdp1-/-;hTDP1 cells with camptothecin (screen for TDP1 inhibitors) | chicken DT40 Tdp1-/-;hTDP1 cells + 20 nM CPT, ATP luminescence, 48 h | Potency, µM (series often up to 46.2 µM), for the others: top-dose activity change, negative = growth inhibition, actives largely listed as inhibitors | 12% of 420,000 active | AID 686979; note: potency is the fitted concentration of half-maximal effect; % is set by controls: 0 for no effect and ±100 for the full control effect; nearly all actives have a fitted effect of over 55% in size
#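 Chicken DT40 Tdp1-/- cells stably complemented with human TDP1 were seeded at 400 cells/well in medium containing 20 nM camptothecin, exposed to pin-transferred compounds, and grown at 37 °C for at least 48 hr. Viability was read as ATP luminescence.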
# S-ASM inh = blocks human secretory acid sphingomyelinase; 0.006% of 340,000 active; Potency, µM (doses to about 57.5 µM), for the others: at the highest dose activity change, negative = inhibition, most hits filed as inhibitors; placental ASM, HMU-PC fluorogenic substrate, 60 min; AID 504937; note: potency is the fitted concentration of half-maximal effect
# Target sequence (P17405 47-631 limits assumed): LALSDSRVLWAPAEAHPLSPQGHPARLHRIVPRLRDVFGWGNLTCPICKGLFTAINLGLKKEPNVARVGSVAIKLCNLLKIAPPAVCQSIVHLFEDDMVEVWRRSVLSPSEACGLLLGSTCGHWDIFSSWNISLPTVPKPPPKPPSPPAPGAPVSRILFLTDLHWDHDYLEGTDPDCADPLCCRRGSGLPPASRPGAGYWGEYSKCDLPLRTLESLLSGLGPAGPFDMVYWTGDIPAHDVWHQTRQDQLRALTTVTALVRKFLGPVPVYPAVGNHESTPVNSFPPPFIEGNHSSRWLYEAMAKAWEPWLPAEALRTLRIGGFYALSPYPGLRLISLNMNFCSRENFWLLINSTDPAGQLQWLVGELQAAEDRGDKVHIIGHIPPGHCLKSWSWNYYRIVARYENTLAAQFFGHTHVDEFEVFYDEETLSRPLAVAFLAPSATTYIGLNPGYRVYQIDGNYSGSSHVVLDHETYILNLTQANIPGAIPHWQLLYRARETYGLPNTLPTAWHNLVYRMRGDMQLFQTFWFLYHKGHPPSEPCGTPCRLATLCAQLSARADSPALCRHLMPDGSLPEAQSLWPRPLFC
#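 HMU-PC0 cleavage (9 uM final) by human placental ASM, 60 min at 37 °C following 10 min compound exposure at RT; stopped at pH 10, fluorescence Ex 386/Em 447 nm.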
# TGFb inhibitor = TGF-b pathway inhibition; 1.2% of 410,000 active; Potency, µM (series often up to 46.1 µM), for inactives: at the highest dose activity, negative = inhibition, most hits filed as inhibitors; AID 588855; HepG2 CAGA-GFP TGF-b/SMAD3 reporter, GFP fluorescence, 18 h; TGF-beta stimulated, 500 pg/mL final; note: potency is the fitted concentration of half-maximal effect; % is set by controls: 0 for no effect and ±100 for the full control effect; nearly all actives have a fitted effect of over 65% in size
#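 Inhibition of TGF-beta-driven CAGA-GFP reporter expression in HEPG2 cells is measured by cellular GFP fluorescence after 18 h stimulation with 500 pg/mL recombinant TGF-beta in 1% FBS medium at 37 degrees C.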
# DT40 TDP1 no CPT = qHTS for Inhibitors of human tyrosyl-DNA phosphodiesterase 1 (TDP1): qHTS in cells in absence of CPT; 15% of 420,000 active; Potency, µM (titrated, usually from 46.2 µM), for inactives: at the top dose activity change, negative = growth inhibition, most hits filed as inhibitors; DT40 Tdp1-/- hTDP1 cells, no CPT, ATP luminescence, 48 h; note: potency is the fitted concentration of half-maximal effect; % is set by controls: 0 for no effect and ±100 for the full control effect; nearly all actives have a fitted effect of over 55% in size
#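 A cellular qHTS used chicken DT40 cells lacking endogenous Tdp1 but carrying stably transfected human TDP1. Compounds were applied without camptothecin, and cell growth kinetics were judged by ATP-dependent luminescence after ≥48 hr.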
# HepG2 viability = HepG2 cytotoxicity, counter-screen for TGF-b inhibitors | HepG2 CAGA-GFP viability, ATP luminescence, 18 h | Potency, µM (top dose mostly 46.1 µM), without a hit: at the top dose activity change, negative = cytotoxicity, usual class: cytotoxic | 0.76% of 410,000 active; note: potency is the fitted concentration of half-maximal effect
#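 HepG2 CAGA-GFP cells (1000/well, DMEM with 1% FBS) received compound, then TGF-beta at 500 pg/mL final, and were incubated 18 hours at 37 degrees C. Viability was read by CellTiter-Glo luminescence. Media-only wells were set as complete cell-killing and DMSO as no toxicity.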
# Numbers without * were called inactive; ? = inconclusive; / = no result shown; [ ] = another dose, or the depositor's remark. Compounds with a hit are over-represented: about 19% of the library has one in this group of screens. Unless noted, calls come from the whole dose curve; as a rule, active = well fitted curve in the direction sought with a large enough effect; inconclusive = small, poorly fitted or top-dose-only effect, or another doubt; inactive = no such curve, though single readings can be large; an effect the other way counts as inactive or inconclusive.
SMILES,IL-1B inflam inh,TDP1 cell CPT,S-ASM inh,TGFb inhibitor,DT40 TDP1 no CPT,HepG2 viability
Cc1ccc2cc(C#N)c(SCC(=O)N3CCCc4ccccc43)nc2c1C,34,21µM*,-2%,-2%,8.2µM*,-26%
CCOC(=O)C1=C(C)C(c2ccc(OC)cc2)NC(=S)N1 (configuration not stated),4,21µM*,-1%,9%,29µM*,1%
Cc1cc(NC(=O)c2ccc([N+](=O)[O-])cc2Cl)no1,-21,-21%,-1%,-7%,8%,-15%
Fc1ccc(CSc2ccc3nnc(-c4ccccn4)n3n2)cc1,-14,-14%,-6%,0%,?,-21%
Cc1ccc(-c2nc(-c3ccncc3)no2)cc1,-3,0%,0%,0%,-20%,-28%
CSCCC(NS(=O)(=O)c1ccc(Cl)cc1)C(=O)OCC(=O)NC12CC3CC(CC(C3)C1)C2 (configuration not stated),-24,13µM*,-6%,?,?,-25%
COc1ccc(Cl)cc1NC(=O)c1cc2nc(-c3ccc(C)cc3)cc(C(F)(F)F)n2n1,/,-1%,/,-3%,?,9%
COc1ccc(-c2cc(C(F)(F)F)nc(N)n2)cc1,-3,13%,2%,-5%,-1%,2%
CCOC(=O)C1(CCc2ccccc2)CCN(Cc2cccc3nccnc23)CC1,?,21µM*,-4%,?,16µM*,-42%
CCCc1ccc2oc(C(=O)N3CCC(COC)C3)c(C)c2c1 (configuration not stated),-18,?,7%,-6%,?,-1%
Cc1ccc(C)c(NC(=O)CN(C)C(=O)c2cc(-c3cccs3)nn2-c2ccccc2)c1,1,-19%,-2%,-1%,-28%,-5%
Cc1cccc(NC(=S)/N=C(\N)Nc2nc(C)c3cc(C)ccc3n2)c1,?,21µM*,2%,?,23µM*,4%
Cc1cc(NC(=O)Nc2csc3c2CCCC3)ccc1Br,/,8.2µM*,/,?,9.2µM*,0%
CC(=O)N1CCN(c2ccccc2NC(=O)c2ccco2)CC1,-28,3%,-1%,0%,1%,-11%
Cc1cccc(N2CCN(c3nc4ccc(C(=O)c5ccccc5)cc4n4cnnc34)CC2C)c1 (configuration not stated),/,18µM*,/,0%,13µM*,2%
CCSC(=Nc1ccccc1)N1CCOCC1,/,1%,2%,0%,3%,-22%
COc1cc(-c2nc3oc4ccccc4c(=O)c3c(=O)n2Cc2ccco2)cc(OC)c1OC,?,18µM*,-2%,16%,21µM*,-3%
CCc1ccc(S(=O)(=O)c2cn(CC(=O)Nc3cccc(C)c3)c3ccc(Cl)cc3c2=O)cc1,/,2%,/,5%,-27%,2%
Cc1nc2ccc(NC(=O)Nc3ccnc4cccnc34)cc2o1,/,?,/,/,21µM*,/
CN(C(=O)c1ccc(NC(=O)Cc2cccc(NC(=O)C3CCCN(C(=O)C4CCC4)C3)c2)cc1)C1CCCC1 (configuration not stated),18,0.18µM*,1%,-17%,?,-16%
COc1ccc(CCN2CCCn3c2nc2c3c(=O)n(CC(C)C)c(=O)n2C)cc1OC,-1,21µM*,-5%,-30%,13µM*,-18%
CCN(CC)c1ccc(C(=C2C=CC(=[N+](CC)CC)C=C2)c2ccc(N(CC)CC)cc2)cc1,?,0.92µM*,?,2.2µM*,0.73µM*,11µM*
CC(C)Cc1nc2oc3c(NCC(C)O)ncnc3c2c2c1CCCC2 (configuration not stated),0,?,-20%,-9%,15µM*,2%
Cc1ccc(CNC(=O)C2CCN(S(=O)(=O)c3c(C)noc3/C=C/c3cccs3)CC2)cc1,/,21µM*,/,?,?,-24%
COc1cc(OC)c(C=Cc2ccncn2)c(OC)c1,-9,-6%,/,-2%,?,-8%
SMILES,IL-1B inflam inh,TDP1 cell CPT,S-ASM inh,TGFb inhibitor,DT40 TDP1 no CPT,HepG2 viability
Cc1ccc(C=Nc2ccccc2C(N)=O)s1,30,4.1µM*,90%,?,3.7µM*,-1%
CC12CCC(c3c(C(=O)Nc4nccs4)nn(-c4ccccc4)c31)C2(C)C (configuration not stated),-21,16µM*,-3%,9%,18µM*,-43%
COc1ccccc1NC(=O)c1cc2cc3ccc(OC)c(Cl)c3nc2s1,/,?,/,-5%,?,-4%
COc1ccc(-c2nc3cc(C)ccc3cc2CN(C(=O)c2ccco2)C2CC2)cc1OC,/,-6%[9.04 µM],/,/,?,/
COc1ccc(CN2CCNC(=O)C2CC(=O)N2CCCN(C(C)=O)CC2)cc1OC (configuration not stated),10,-1%,0%,-18%,2%,-9%
CC(=O)c1ccccc1-c1ccc2c(c1)CC(CNC(=O)C[C@@H]1C[C@@H](C)NC(=S)N1)O2 (some centres not stated),/,-8%[9.04 µM],/,/,-7%,/
Fc1ccccc1-c1nnc2n1N=C(c1ccc(OC(F)F)c(OCC3CC3)c1)CS2,/,/,-2%,-8%,/,-2%
Cc1cccc(N(CC(=O)NC(C)(C)C)C(=O)CNC(=O)c2cccs2)c1C,4,-8%,-2%,-14%,15%,4%
O=C(Nc1cccc(Cl)c1N1CCCC1)c1ccc([N+](=O)[O-])o1,-84*,-30%,-3%,1%,-27%,-24%
O=C(Nc1ccc2c(c1)OCO2)c1cnc(Cl)c(Cl)c1,-11,?,0%,-8%,?,-23%
Cc1ccc(NC(=O)c2ccc(N(Cc3ccccc3)S(C)(=O)=O)cc2)cc1,/,?,/,?,12µM*,-22%
Cc1cccc2c1-c1sc(C(=O)NCCc3ccc(Cl)cc3)cc1CO2,/,13µM*,/,16%,7.3µM*,-11%
O=C(c1cccc(S(=O)(=O)N2CCN(c3ccccc3)CC2)c1)N1CCCCCCC1,-14,?,/,?,13µM*,4%

# Screens as filed in PubChem BioAssay.
